Experimental findings from PubChem BioAssay (EPA / NIEHS) are described below.

SMILES strings stand for the structures. Calls of active or inactive are those of the source. How the source made its calls: active means hit-call score of the fitted dose curve at least 0.9, where 1 is the maximum; inactive means score below 0.9.

Read-out in assay [1]: Human Leukocyte Antigen - DR isotype (HLADR), HLA-DRA (gene 3122)
Put plainly: BSK_BE3C_HLADR: BioMAP Diversity Plus: BE3C Assay for Human Leukocyte Antigen - DR isotype (HLADR) Biomarker Activity (AID 2283032). The following applies: primary human bronchial epithelial cells; actives raise or lower the signal. In outline:
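Cell-surface HLA-DR ELISA readout at 24 h after dosing in the BE3C primary human lung bronchial epithelial system; gain or loss of signal against DMSO, with parallel sulforhodamine B staining of total protein for overt cytotoxicity.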

Read-out in assay [2]: Interferon-gamma inducible Protein 10 (IP10), CXCL10 (gene 3627)
The assay is described as follows: BSK_BE3C_IP10: BioMAP Diversity Plus: BE3C Assay for Interferon-gamma inducible Protein 10 (IP10) Biomarker Activity (AID 2283034). The conditions noted are these: primary human bronchial epithelial cells; actives raise or lower the signal. The gist of the method: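 IP-10 quantified by ELISA in human primary bronchial epithelial cell cultures at 24 hours post-dosing. Gain or loss of signal fitted relative to DMSO; parallel SRB staining assessed overt cytotoxicity.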

Read-out in assay [3]: Monokine induced gamma interferon (MIG), CXCL9 (gene 4283)
The assay is described as follows: BSK_BE3C_MIG: BioMAP Diversity Plus: BE3C Assay for Monokine induced gamma interferon (MIG) Biomarker Activity (AID 2283035). The conditions noted are these: primary human bronchial epithelial cells; actives raise or lower the signal. The gist of the method:
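ELISA quantified MIG after 24 h exposure of primary bronchial epithelial cultures, analysed in both directions relative to DMSO. Cytotoxicity tracked in parallel cultures by sulforhodamine B staining.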

Read-out in assay [4]: Transforming growth factor beta 1 (TGFb1), TGFB1 (gene 7040)
The assay is described as follows: BSK_BE3C_TGFb1: BioMAP Diversity Plus: BE3C Assay for Transforming growth factor beta 1 (TGFb1) Biomarker Activity (AID 2283036;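 further: TGF-b1 protein level measured by ELISA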). The conditions noted are these: primary human bronchial epithelial cells; actives raise or lower the signal. The gist of the method:
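ELISA readout of TGF-b1 from human lung bronchial epithelial primary cells, taken 24 h post-treatment. Gain or loss of signal fitted relative to DMSO baseline, with parallel SRB staining for overt cytotoxicity.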

Read-out in assay [5]: Plasminogen activator inhibitor-1 (PAI1), SERPINE1 (gene 5054)
Put plainly: BSK_BE3C_PAI1: BioMAP Diversity Plus: BE3C Assay for Plasminogen activator inhibitor-1 (PAI1) Biomarker Activity (AID 2283037). The following applies: primary human bronchial epithelial cells; actives raise or lower the signal. The gist of the method:
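PAI-1 was measured by ELISA in human primary bronchial epithelial cultures 24 h after chemical dosing, with cytotoxicity checked by SRB total-protein staining in parallel cultures. Activity was fitted in both directions relative to DMSO.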

Read-out in assay [6]: urokinase plasminogen activator (uPA), PLAU (gene 5328)
The assay is described as follows: BSK_BE3C_uPA: BioMAP Diversity Plus: BE3C Assay for urokinase plasminogen activator (uPA) Biomarker Activity (AID 2283038).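 Further: uPA protein level quantified by ELISA in cell cultures; uPA read one day after compound addition.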 The conditions noted are these: primary human bronchial epithelial cells; actives raise or lower the signal. In outline:
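Using confluent primary human lung bronchial epithelial cultures, we dosed chemicals, waited 24 h, then ran a uPA ELISA, fitting bidirectionally against DMSO.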

Read-out in assay [7]: Urokinase-type plasminogen activator receptor (uPAR), PLAUR (gene 5329)
The assay is described as follows: BSK_BE3C_uPAR: BioMAP Diversity Plus: BE3C Assay for Urokinase-type plasminogen activator receptor (uPAR) Biomarker Activity (AID 2283039).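 On outcome: cells exposed to compound for one day before measurement.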 The conditions noted are these: primary human bronchial epithelial cells; actives raise or lower the signal. The gist of the method:
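uPAR levels were measured by ELISA after 24 h compound treatment of primary human bronchial epithelial cells, fitted in both directions relative to DMSO. Parallel SRB staining served as the cytotoxicity read-out.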

Read-out in assay [8]: Interleukin-6 (IL6), IL6 (gene 3569)
The assay is described as follows: BSK_CASM3C_IL6: BioMAP Diversity Plus: CASM3C Assay for Interleukin-6 (IL6) Biomarker Activity for (AID 2283040). The conditions noted are these: primary human coronary artery smooth muscle cells; actives raise or lower the signal.

Read-out in assay [9]: Tissue plasminogen activator (tPA), PLAT (gene 5327)
Put plainly: BSK_BE3C_tPA: BioMAP Diversity Plus: BE3C Assay for Tissue plasminogen activator (tPA) Biomarker Activity (AID 2283041).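 Further: tPA level quantified by ELISA one day after compound addition.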 The following applies: primary human bronchial epithelial cells; actives raise or lower the signal. The gist of the method: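 tPA measured by ELISA 24 h after dosing human primary bronchial epithelial cells (BE3C system). Changes in either direction were fitted against DMSO. Parallel cultures were stained with SRB to flag overt cytotoxicity.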

Read-out in assay [10]: Interleukin-8 (IL8), CXCL8 (gene 3576)
The assay is described as follows: BSK_CASM3C_IL8: BioMAP Diversity Plus: CASM3C Assay for Interleukin-8 (IL8) Biomarker Activity (AID 2283042).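 Further: IL-8 protein level quantified by ELISA.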 The following applies: primary human coronary artery smooth muscle cells; actives raise or lower the signal.

Read-out in assay [11]: Human Leukocyte Antigen - DR isotype (HLADR), HLA-DRA (gene 3122)
Put plainly: BSK_CASM3C_HLADR: BioMAP Diversity Plus: CASM3C Assay for Human Leukocyte Antigen - DR isotype (HLADR) Biomarker Activity (AID 2283043).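 Further: cell-surface HLA-DR protein level quantified by ELISA.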 The following applies: primary human coronary artery smooth muscle cells; actives raise or lower the signal.

Read-out in assay [12]: Macrophage colony-stimulating factor (MCSF), CSF1 (gene 1435)
Put plainly: BSK_CASM3C_MCSF: BioMAP Diversity Plus: CASM3C Assay for Macrophage colony-stimulating factor (MCSF) Biomarker Activity (AID 2283044).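 Further: M-CSF protein amount quantified by ELISA after 24 h exposure.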 The conditions noted are these: primary human coronary artery smooth muscle cells; actives raise or lower the signal.

Read-out in assay [13]: Low-density lipoprotein receptor (LDLR), LDLR (gene 3949)
The assay is described as follows: BSK_CASM3C_LDLR: BioMAP Diversity Plus: CASM3C Assay for Low-density lipoprotein receptor (LDLR) Biomarker Activity (AID 2283045).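 Further: LDLR protein level on the cell surface quantified by ELISA.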 The conditions noted are these: primary human coronary artery smooth muscle cells; actives raise or lower the signal.

Read-out in assay [14]: Monocyte Chemoattractant Protein-1 (MCP1), CCL2 (gene 6347)
Put plainly: BSK_CASM3C_MCP1: BioMAP Diversity Plus: CASM3C Assay for Monocyte Chemoattractant Protein-1 (MCP1) Biomarker Activity (AID 2283046).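 Further: MCP-1 level quantified by ELISA 24 h after dosing.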 The following applies: primary human coronary artery smooth muscle cells; actives raise or lower the signal.

The nature of assay [15]: BSK_CASM3C_Proliferation: Cell Proliferation Assessment in the BioMAP Diversity Plus: CASM3C Assay (AID 2283047).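 Further: sulforhodamine B total protein stain as relative cell number at 560 nm; sub-confluent cells exposed 48 h before staining; fitted both ways against DMSO so gain or loss of cell number.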 The conditions noted are these: primary human coronary artery smooth muscle cells.
Read-out in assay [16]: Monokine induced gamma interferon (MIG), CXCL9 (gene 4283)
Put plainly: BSK_CASM3C_MIG: BioMAP Diversity Plus: CASM3C Assay for Monokine induced gamma interferon (MIG) Biomarker Activity (AID 2283048).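 Further: MIG protein level measured by ELISA.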 The following applies: primary human coronary artery smooth muscle cells; actives raise or lower the signal.

Read-out in assay [17]: serum amyloid A (SAA), SAA1 (gene 6288)
The assay is described as follows: BSK_CASM3C_SAA: BioMAP Diversity Plus: CASM3C Assay for serum amyloid A (SAA) Biomarker Activity (AID 2283049).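 Further: SAA protein level quantified by ELISA.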 The conditions noted are these: primary human coronary artery smooth muscle cells; actives raise or lower the signal.

Assay [18] is described as follows: BSK_CASM3C_SRB: Viability Assessment in the BioMAP Diversity Plus: CASM3C Assay (AID 2283050). The following applies: primary human coronary artery smooth muscle cells.
Read-out in assay [19]: Thrombomodulin, THBD (gene 7056)
The assay is described as follows: BSK_CASM3C_Thrombomodulin: BioMAP Diversity Plus: CASM3C Assay for Thrombomodulin Biomarker Activity (AID 2283051).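 Further: thrombomodulin protein level measured by ELISA 24 h after dosing.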 The following applies: primary human coronary artery smooth muscle cells; actives raise or lower the signal.

In the case of `Clc1ccccc1Cl`, the result in assay [1], in assay [2], in [3], in [4], in assay [5] and in assay [6] was inactive. The outcome in [7], in [8], in assay [9], in assay [10], in assay [11] and in assay [12] was inactive. In addition, the result in [13], in assay [14], in assay [15], in assay [16], in [17] and in assay [18] was inactive. Also, the result in [19] was inactive.

In the case of `COC(=O)c1ccccc1N`, the outcome in assay [1], in assay [2], in assay [3], in [4], in assay [6] and in [7] was inactive. The outcome in assay [8], in [9], in assay [10], in [11], in [12] and in assay [13] was inactive. Further, the result in [14], in [15], in [16], in assay [17], in [18] and in [19] was inactive.

Consider `O=C(Oc1ccc(Br)cc1)N1CCN2CCC1CC2`, for which the outcome in assay [1], in [2], in assay [3], in assay [4], in [6] and in [7] was inactive. Besides, the result in [8], in assay [9], in assay [10], in [11], in [12] and in assay [13] was inactive. Moreover, the result in assay [14], in [15], in assay [16], in assay [17], in [18] and in [19] was inactive.

The term AC50 denotes the midpoint of the concentration-response curve, whichever way the signal moves. Take `CN(C)c1ccc(C(=O)c2ccc(N(C)C)cc2)cc1`: the result in [1], in [2], in assay [3], in assay [4], in [5] and in assay [6] was inactive. In addition, the outcome in assay [7], in [8], in assay [9], in assay [10], in [11] and in assay [12] was inactive. For the same compound, the outcome in assay [13], in [14], in [16], in [17], in assay [18] and in assay [19] was inactive. In addition, the AC50 in assay [15] is 2 µM (active).

As for `CC(C)(OOC(C)(C)c1ccccc1)c1ccccc1`, the AC50 in assay [1] is 27.7 µM (active); in [7], 11.6 µM (active); in assay [11] it was 28.8 µM (active); in assay [15], 30.3 µM (active); in [19], 32.1 µM (active). The result in assay [2], in [3], in [4], in assay [6], in assay [8] and in [9] was inactive. The result in assay [10], in assay [12], in assay [13], in [14], in assay [16] and in assay [17] was inactive. Also, the outcome in assay [18] was inactive.

As for `CCN(CC)CCO`, the outcome in assay [1], in assay [2], in assay [3], in assay [4], in assay [6] and in assay [7] was inactive. For the same compound, the result in assay [8], in assay [9], in assay [10], in assay [11], in assay [12] and in [13] was inactive. Besides, the outcome in [14], in assay [15], in assay [16], in assay [17], in assay [18] and in assay [19] was inactive.

As for `Nc1cc(Cl)cc(C(=O)O)c1Cl`, the result in assay [1], in assay [2], in assay [3], in [4], in assay [6] and in [7] was inactive. Further, the outcome in [8], in [9], in assay [10], in assay [11], in assay [12] and in [13] was inactive. The result in [14], in assay [15], in assay [16], in [17], in assay [18] and in [19] was inactive.
